Data from PubChem BioAssay (Tox21).
Inconclusive results are not listed. Entries that show only a call come without a potency. The source made the active and inactive calls. Calls follow the shape of the dose curve; as a rule, active = well fitted activation curve with a large enough effect in the repeat runs; inconclusive = weak or mixed curves; inactive = flat fitted curve, though single readings scatter.

test: A CellTox Green Cytotoxicity Assay to monitor cytotoxicity in HepG2 cells - 16 hour (AID 1224876); settings: CellTox Green fluorescence; series mostly up to 76.8 µM; also: nearly all actives have a fitted effect of over 45% in size
Text: National Center for Advancing Translational Sciences [NCATS]
NIH Chemical Genomics Center [NCGC]
U.S. Environmental Protection Agency [EPA]
National Institutes of Environmental Health Sciences [NIEHS]
National Toxicology Program [NTP]
Cell-based models are critical for drug discovery. Determining the natural cytotoxic effects resulting from test compounds is an essential research activity. A CellTox Green Cytotoxicity Assay to monitor cytotoxicity in real time of continues cell culture during 40 hours of the compound treatment was used to screen Tox21 10K library compounds in HepG2 cells. CellTox Green Cytotoxicity Assay is a nonlytic, homogeneous, biofluorescent method to measure cytotoxicity in cell culture after experimental manipulation. The assay system uses a proprietary asymmetric cyanine dye that is excluded from viable cells but preferentially stains the dead cell's DNA. […] Viable cells produce no appreciable increases in fluorescence. Therefore, the fluorescence signal produced by the binding interaction with dead cell DNA is proportional to cytotoxicity.
The mixture of HepG2 cell suspension and reagents were dispensed at 600cells/6 ul/well in 1536-well tissue culture treated black solid bottom plates using a Multidrop dispenser. After the assay plates were incubated at a 37 C/5% CO2 incubator for 5 hours, 23 nL of compounds dissolved in DMSO, positive and negative controls was transferred to the assay plate by a pintool work station. The plates were incubated at 37 C for 40 hours. The fluorescence intensity were measured at 0h, 8h, 16h, 24h, 32h and 40h time points using ViewLux plate reader during compound treatment.
Potency is read from the fitted curve at half-maximal effect.

Structure (SMILES) | Potency | cytotoxicity increase
C1CSCCS1 | inactive | 
CCOC(=O)CS | inactive | 
CC/C=C\CCOC(=O)C(C)C | inactive | 
O=C1Nc2ccc([N+](=O)[O-])cc2C1=O | inactive | 
C[C@@H]1CN(c2c(F)c(F)c3c(=O)c(C(=O)O)cn(C4CC4)c3c2F)C[C@H](C)N1 |  | -10.9% [at 15.8 µM] (inactive)
O=C1N(c2ccccc2)c2ccccc2C1(Cc1ccncc1)Cc1ccncc1 | inactive | 
Cc1cc(S(=O)(=O)O)c(N)cc1Cl | inactive | 
O=C1CCCCCCCCCCC(=O)OCCO1 | inactive | 
CN1CCN(C2=Nc3cc(F)ccc3Cc3ccccc32)CC1 | inactive | 
Oc1ccccc1F | inactive | 
CC(C)CC(=O)OCc1ccccc1 | inactive | 
O=C1CCC(C2CCCCC2)CC1 | 38.9 µM (active) | 
O=C1C=CC(=O)O1 | inactive | 
CC(C)(C)c1ccc(OC(=O)c2ccccc2O)cc1 | inactive | 
CCOc1ccccc1N | inactive | 
N#CSCC(=O)O | inactive | 
CN(C)Cc1ccccc1 | inactive | 
CC(C)CCCCCCc1ccc(OCCOCCO)cc1 | inactive | 
COc1cc(N)c(Cl)cc1C(=O)NC1CCN(Cc2ccccc2)CC1 | inactive | 
NCCC(O)(P(=O)(O)O)P(=O)(O)O | inactive | 

Structure (SMILES) | Potency | cytotoxicity increase
CC(=O)OC(C)OC(C)=O | inactive | 
CC/C=C\CCOC(=O)CCCCC | inactive | 
CCCCCCCCCCCCOCCOS(=O)(=O)O | 49 µM (active) | 
CC(=O)Oc1cc(C(C)C)c(OCCN(C)C)cc1C | inactive | 
Cc1ncc(CO)c(CN)c1O | inactive | 
O=C(O)[C@@H](O)[C@H](O)[C@H](O)[C@@H](O)C(=O)O | inactive | 
CCC(=O)Nc1ccc(O)cc1 | inactive | 
O=C(Cl)c1cccc([N+](=O)[O-])c1 | inactive | 
CCN(O)CC | inactive | 
CCCOCCC | inactive | 
CO[Si](C)(C)OC | inactive | 
CCOC(=O)c1cc(=O)c2c(OCC(COc3cccc4oc(C(=O)OCC)cc(=O)c34)OC(=O)[C@@H](N)CCCCN)cccc2o1 | inactive | 
c1ccc(CN(CC2=NCCN2)c2ccccc2)cc1 | inactive | 
C/C(=N\O)[C@@H](C)NCC(C)(C)CN[C@H](C)/C(C)=N/O | inactive | 
CNCCC(Oc1ccccc1OC)c1ccccc1 (stereo not given) | inactive | 
CC(=O)OC1C2(C)CCC(C2)C1(C)C (stereo not given) | inactive | 
Cc1nc(-c2ccccn2)ncc1C(=O)Nn1cc(C)c2cc(F)ccc21 | inactive | 
NS(=O)(=O)c1cc(-c2nn[nH]n2)c(NCc2cccs2)cc1Cl | inactive | 
CCCCCCCCCC/C=C/C#N | inactive | 
C=CCCCCCCCCO | inactive | 
